Bioassay records as filed in PubChem BioAssay.
D2 PAM-1 – positively modulates the human D2 dopamine receptor allosterically; HEK293 T-REx D2, calcium flux, EC20 dopamine potentiation; P14416; potentiation, % at 10 µM; AID 485347; 340,000 compounds, 0.34% hits;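 active = potentiation over 3 SD above the plate norm, cut at about 30% in these data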; note: 0% is about no effect
Target sequence (P14416 whole entry, looked up): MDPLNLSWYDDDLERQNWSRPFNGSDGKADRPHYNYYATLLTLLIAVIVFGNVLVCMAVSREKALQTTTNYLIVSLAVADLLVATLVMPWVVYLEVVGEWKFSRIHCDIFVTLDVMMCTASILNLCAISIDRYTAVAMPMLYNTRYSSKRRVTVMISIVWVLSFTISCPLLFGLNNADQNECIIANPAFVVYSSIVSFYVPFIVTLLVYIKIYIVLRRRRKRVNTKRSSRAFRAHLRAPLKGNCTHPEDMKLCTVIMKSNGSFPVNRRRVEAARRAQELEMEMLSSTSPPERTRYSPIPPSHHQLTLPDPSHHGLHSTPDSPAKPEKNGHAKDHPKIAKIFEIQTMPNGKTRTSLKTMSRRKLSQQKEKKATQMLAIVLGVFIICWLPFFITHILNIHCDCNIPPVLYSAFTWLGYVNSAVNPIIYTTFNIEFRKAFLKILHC
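Cells plated with tetracycline inducer and held overnight at 30 C; calcium dye loaded 30–90 min at room temperature; baseline taken, compound added and read 180 s; EC20 dopamine then added and read 180 s.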
D2 ag-1 – D2 dopamine receptor (human) agonism; P14416; HEK293 T-REx D2 cells, calcium flux agonist mode; activation, % at 2 µM; 340,000 compounds, 0.53% hits;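 active = activation over 3 SD above normal in the single-dose calcium agonist read, cut at about 30% in these data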; note: 0% is about no effect
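HEK293 Trex D2 cells, tetracycline-induced, o/n 30 C 5% CO2; no-wash Ca dye, RT 30–90 min; 10-cycle baseline, 23 nl cpd added, kinetic Ca read 180 s; agonist hits = positive Ca response.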
D2 PAM-2 – human D2 receptor positive allosteric modulation | DiscoveRx D2 beta-arrestin cells, luminescence, 90 min; 100% = 57 uM dopamine signal | potentiation, % (no concentration beside the values) | 360,000 compounds, 0.23% hits | AID 624464; in the data active = potentiation above about 50%; inconclusive = mostly about 30% to 49%
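D2 cells co-treated with compound plus 50 nM dopamine (EC20) for 90 min at 37 deg C to detect potentiation. Beta-arrestin recruitment was read as enzyme-fragment luminescence after 1 h at ambient temperature. Full response was set by 57 uM dopamine.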
D2 ag-2 – agonists of human D2 dopamine receptor (beta-arrestin); P14416; DiscoveRx PathHunter D2 beta-arrestin, luminescence, 90 min; 100% = 57 uM dopamine signal; activation, % (concentration not given with the values); 360,000 compounds, 0.084% hits; in the data active = activation above about 40%; inconclusive = between about 15% and that limit
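DiscoveRx PathHunter D2 beta-arrestin cells (2,100/well) attached overnight, then compound-stimulated 90 min at 37 C in HBSS/10 mM HEPES/0.1% Tween-20 buffer; beta-galactosidase complementation read by luminescence after 1 h at ambient temperature. Dopamine 57 uM final (EC100) as control.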
D2 antagonist – antagonists of human D2 dopamine receptor | inhibition, % at 10 µM | 340,000 compounds, 2% hits | HEK293 TREx D2 cells, calcium flux, dopamine EC80 | AID 485344 | P14416; in the data active = inhibition above about 30%; inactive = below that, where a call was filed; note: 0% is about no effect
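Compounds are added to dye-loaded, induced HEK293 T-REx cells coupled to calcium release via D2; after a 3 min kinetic read an EC80 dopamine stimulus is given and fluorescence is recorded for 3 more min.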
* = called active by the depositor; ? = inconclusive; . = not tested or not shown. Rows were chosen to be rich in hits. Some 2.4% of all compounds tested hit in one or more screens of this group.

SMILES | D2 PAM-1 | D2 ag-1 | D2 PAM-2 | D2 ag-2 | D2 antagonist
CN1CCN(c2nc(-c3cccs3)cc(C(F)(F)F)n2)CC1 | -15 | -1 | -23 | -1 | 32*
CC1CC(C)CN(CCCNC(=O)CN2C(=O)CSc3ccc(S(=O)(=O)N4CCCCC4)cc32)C1 (centres undefined) | -3 | 0 | -38 | -4 | 52*
COC(=O)C1C2CC3c4[nH]c5cc(OC)ccc5c4CCN3CC2CC(O)C1OC (centres undefined) | . | . | -18 | 5 | .
CS(=O)(=O)Cc1ccc(C(=O)NC2CCN(Cc3ccccc3)C2)cc1 (centres undefined) | -11 | 0 | -11 | 2 | 27
CCOc1ccccc1CNC(=O)CN1C(=O)C2CCCCN2c2ccc(C(=O)N(C)C)cc21 (centres undefined) | . | -1 | . | . | .
Cc1ccc(S(=O)(=O)N(C)C)cc1NC(=O)CSc1ccc2c(c1)OCCO2 | -2 | 0 | -22 | 2 | 36*
COc1ccc(CC2(CO)CCN(C/C=C/c3ccccc3OC)CC2)cc1 | 8 | 1 | -7 | -1 | -9
c1ccc2c(c1)ncn2CCn1cnc2ccccc21 | -3 | -1 | -12 | -4 | -16
Cc1ccc(C(=O)C(C)OC(=O)CNS(=O)(=O)c2ccc(C)cc2)cc1 (centres undefined) | -4 | 0 | 2 | -1 | 3
COc1ccc(NC(=O)CSCC(=O)N(C)Cc2ccc3c(c2)OCCO3)cc1 | -10 | 0 | 11 | 2 | 35*
N#Cc1cnn(Cc2ccccc2)c1/N=C/N1CCOCC1 | . | 1 | 4 | -3 | 34*
CC1(C(=O)NS(=O)(=O)c2cccc(F)c2)CCN1C(=O)CC1CCCC1 (centres undefined) | . | . | 2 | 10 | .
Cc1cc(C(=O)CSc2nnc(N)s2)c(C)n1CCc1ccc(F)cc1 | -5 | 0 | -14 | -3 | 43*
O=S(=O)(NCC1CCCO1)c1ccc(S(=O)(=O)N(Cc2ccccn2)C2CC2)cc1 (centres undefined) | 6 | 0 | -7 | 3 | 74*
O=S(=O)(NCc1nc2cccnc2n1Cc1ccccc1Cl)c1ccc(F)c(Cl)c1 | -2 | . | . | . | .
COc1ccc(-c2cc(C(=O)Nc3cc(Br)ccc3O)no2)cc1 | 8 | -2 | 0 | 0 | 36*
CC1=CC(c2ccc(Cl)cc2)n2nc(NS(=O)(=O)c3ccc(C)cc3)nc2N1 (centres undefined) | -3 | 0 | 0 | 0 | -8
CCN(CC)CCCNC(=S)N1CCN(c2nc(-c3ccccc3)cs2)CC1 | -9 | 0 | -14 | 0 | 33*
FC(F)(F)c1ccc(N2CCN(Cc3ccc4c(c3)OCO4)CC2)nc1 | -24 | -1 | -37 | -5 | -13
CCCN(CCC)CCNC(=O)Cn1ncc2c([nH]c3ccc(C)cc32)c1=O | 2 | 2 | . | . | .
CC(C)CC(C(=O)Nc1ccc2c(c1)OCCO2)N1C(=O)c2ccccc2C1=O (centres undefined) | -6 | -2 | -7 | 7 | 57*
Cc1nc2ccc(S(=O)(=O)NC(C(=O)NCc3ccco3)C(C)C)cc2s1 (centres undefined) | 15 | 1 | -2 | -7 | 31*
CCn1cc(CN2CCC(C(=O)Nc3cccc(-c4cccc(F)c4)c3)CC2)cn1 | -29 | 2 | -36 | -3 | -5
CCOC(=O)c1cnn(Cc2cccc(Cl)c2)c1C | 3 | -2 | -11 | -2 | 56*
C=CCc1ccccc1OCC(O)CN1CCN(c2ccccc2OC)CC1 (centres undefined) | -27 | 1 | -24 | 1 | -7
SMILES | D2 PAM-1 | D2 ag-1 | D2 PAM-2 | D2 ag-2 | D2 antagonist
CN(CCC#N)C(=O)Cn1nc(Cc2ccncc2)c2ccccc2c1=O | 12 | -2 | -6 | -3 | 35*
CCN(CC)C(=O)c1c(NC(=O)c2ccccc2F)sc2c1CCC(C(C)(C)C)C2 (centres undefined) | -20 | 2 | . | . | .
O=C(c1ccco1)N1N=C2CCCCCC2C1(O)C(F)(F)F (centres undefined) | 32* | -1 | 1 | -3 | -5
CC(C)(C)c1ccc(S(=O)(=O)c2cn(CC(=O)Nc3ccccc3)c3ccccc3c2=O)cc1 | -12 | 1 | . | . | .
Cc1ccc(-c2c(C(=O)N3CCOCC3)oc(=O)c3ccccc23)cc1 | -10 | -1 | -1 | 0 | -5
COc1ccccc1/C=C/CN1CCN(Cc2ccc(C)o2)C(CCO)C1 (centres undefined) | -21 | 0 | -17 | -4 | 49*
Cc1ccc(-c2nn(-c3ccc(F)cc3)cc2C(=O)N2CCN(C3CCS(=O)(=O)C3)CC2)cc1 (centres undefined) | -6 | 0 | -13 | -7 | 3
Cc1nn(C(=O)c2cc3sccc3[nH]2)c(C)c1C | -3 | 0 | -3 | 0 | 34*
Cc1occc1-c1nnc(-c2cc([N+](=O)[O-])cc([N+](=O)[O-])c2)o1 | 6 | 0 | 66* | ? | 1
COc1cc(C(=O)O/N=C(\N)Cc2ccc([N+](=O)[O-])cc2)cc(OC)c1OC | 0 | 0 | ? | ? | 3
CCCc1ccc(S(=O)(=O)N2CCC(c3nnc(-c4cccc(C)c4)o3)CC2)cc1 | 3 | 1 | . | . | .
Cc1ccc2oc(C(=O)N(Cc3sccc3C)C3CCS(=O)(=O)C3)c(C)c2c1 (centres undefined) | . | 3 | . | . | .
Oc1ccc[n+](CCCCC[n+]2cccc(O)c2)c1 | -4 | 0 | -12 | -5 | -11
CC1CCCC(C)N1CCOc1cc(N)ccc1C#N (centres undefined) | . | . | -13 | -1 | .
COc1ccc(NC(=O)c2cc(S(=O)(=O)N3CCCCCC3)cn2C)c(OC)c1 | 5 | -1 | . | . | .
O=C(Cn1c(=O)n(-c2ccc(Cl)cc2)c(=O)c2oc3ccccc3c21)Nc1ccccc1 | 2 | 0 | . | . | .
N/C(Cc1ccccc1)=N\OC(=O)c1cccc2ccccc12 | -5 | 37* | ? | 9 | -35
c1ccc(-n2ncc3c(NC4CCCCCC4)ncnc32)cc1 | -2 | 0 | -3 | -3 | 46*
O=C(O)c1ccc2c(c1)NC(=O)C(N1CCCC1)S2 (centres undefined) | -11 | 1 | -9 | -2 | 10
CN(C)CCCOc1cccc(Cl)c1 | -17 | -1 | -13 | -1 | -13
CC(C)(C)CC(=O)Nc1cc2c3c(c1)CCC(=O)N3CCC2 | 3 | 0 | -10 | -1 | 35*
Oc1ccc(-c2ccccc2)cc1CN1CCCCCC1 | -21 | -1 | -24 | -2 | 69*
